This passage reports growth results from PubChem BioAssay (NCI).

Some test systems named below: NCI-H23 lung; NCI-H226 lung; NCI-H322M lung; HOP-62 NSCLC; NCI-H460 lung; HOP-92 NSCLC; NCI-H522 lung; A549/ATCC NSCLC; 786-0 renal; COLO 205 colon; DU-145 prostate; K-562 leukemia; MALME-3M melanoma; MDA-MB-231 breast; RXF 393 renal; SF-268 CNS; SF-295 CNS; SF-539 CNS; UACC-257 melanoma; M14 melanoma.
Common to all, as to experiment: NCI-60 one-dose screen, 48 h (100 = growth as untreated, 0 = no growth, -100 = all killed)
Holding throughout (conditions): 10 µM unless noted

Compounds without any hit were thinned out: in the full panel of roughly 83,000, 20% have a hit.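 Cell lines were cultured in 96-well plates, exposed to a single compound concentration, and assessed for percent growth 48 hours later.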 A number with no mark means an inactive call. Calls of active or inactive are those of the source. How the source made its calls: active means growth percent below 10; inactive means the rest.

As to `Nc1nc2ccccc2c2c(=O)c3cc(F)ccc3sc12`, the growth in the test on NCI-H23 lung is 87.3%; in the test with NCI-H226 lung it was 94.5%; in the test with NCI-H322M lung, 99.2%; in the test with HOP-62 NSCLC, 108%; with NCI-H460 lung it was 103%; in the test with HOP-92 NSCLC, 80.8%. The growth in the test on NCI-H522 lung was 98.1%; with A549/ATCC NSCLC it was 104%; with 786-0 renal, 97.4%; with COLO 205 colon it was 110%; in the test with DU-145 prostate it was 104%; in the test on K-562 leukemia it was 107%. The growth in the test on MALME-3M melanoma is 96.5%; with MDA-MB-231 breast, 100%; in the test on RXF 393 renal, 104%; in the test on SF-268 CNS it was 103%; with SF-295 CNS, 100%; in the test with SF-539 CNS, 104%. Also, in the test with UACC-257 melanoma, the growth was 104%.

Consider `CCOC(=O)c1c(C)nc2c(c1N)CC(=O)N2Cc1ccc(F)cc1`, for which the growth was 99.8% in the test with NCI-H23 lung; 90.8% with NCI-H226 lung; 107% in the test on NCI-H322M lung; 82.1% with HOP-62 NSCLC; 99.7% in the test on NCI-H460 lung; 71.5% in the test on HOP-92 NSCLC. The growth in the test on NCI-H522 lung was 63.7%; with A549/ATCC NSCLC it was 90.8%; in the test with 786-0 renal it was 98.3%; with COLO 205 colon, 103%; in the test on DU-145 prostate, 100%; in the test with K-562 leukemia, 93.3%. Moreover, the growth with MALME-3M melanoma was 116%; with MDA-MB-231 breast it was 97.9%; in the test with RXF 393 renal, 101%; in the test on SF-268 CNS it was 96.4%; with SF-295 CNS, 95.3%; in the test with SF-539 CNS, 92.9%. Also, the growth in the test with UACC-257 melanoma was 96%.

`CCOC(=O)C1=C(N)Oc2c(sc3c(C)cccc23)C1c1ccc(OC)cc1` (stereo not drawn): the growth with NCI-H23 lung was 46.4%; in the test with NCI-H226 lung, 55.2%; with NCI-H322M lung, 50.9%; in the test with HOP-62 NSCLC, 34.4%; in the test on NCI-H460 lung, 21.9%; in the test on HOP-92 NSCLC, 66.1%. Also, the growth is 17.1% in the test with NCI-H522 lung; 42.7% in the test with A549/ATCC NSCLC; 49.3% in the test on 786-0 renal; 118% with COLO 205 colon; 50.5% in the test on DU-145 prostate; 10.5% in the test with K-562 leukemia. Besides, the growth in the test with MALME-3M melanoma was 43.9%; in the test with MDA-MB-231 breast, 46.3%; with RXF 393 renal it was 29.8%; in the test on SF-268 CNS it was 51%; with SF-295 CNS, 19.4%; with SF-539 CNS it was 15.4%. Besides, the growth in the test with UACC-257 melanoma is 46.8%; in the test on M14 melanoma, 21.7%.

`O=c1[nH]c2c(ccc3cnccc32)c2c1CCC2`: the growth in the test on NCI-H23 lung is -64.6% (active); in the test on NCI-H226 lung, -6.54% (active); with NCI-H322M lung, -11.7% (active); in the test on HOP-62 NSCLC, -3.9% (active); in the test with NCI-H460 lung, -4.19% (active); with HOP-92 NSCLC it was -17.1% (active). The growth with NCI-H522 lung was -33.6% (active); in the test on A549/ATCC NSCLC it was 14.9%; with 786-0 renal it was 12.6%; with COLO 205 colon, -77.4% (active); in the test with DU-145 prostate, -9.29% (active); with K-562 leukemia, 14.6%. Also, the growth with MALME-3M melanoma is -59.2% (active); in the test with MDA-MB-231 breast, 2.78% (active); in the test on RXF 393 renal, -53.8% (active); in the test on SF-268 CNS, -17.7% (active); with SF-295 CNS, -47.2% (active); in the test with SF-539 CNS, -59.7% (active). Besides, the growth with UACC-257 melanoma was 6.08% (active).

For `CCS(=O)(=O)c1ncnc2nc[nH]c12`, the growth in the test with NCI-H23 lung was 111%; with NCI-H226 lung, 94.2%; in the test with NCI-H322M lung, 106%; with HOP-62 NSCLC, 93.5%; with NCI-H460 lung it was 105%; in the test with HOP-92 NSCLC, 77.1%. The growth in the test with NCI-H522 lung was 65.4%; with A549/ATCC NSCLC it was 89.4%; with 786-0 renal it was 95%; in the test on COLO 205 colon, 102%; with DU-145 prostate, 112%; with K-562 leukemia, 101%. The growth in the test with MALME-3M melanoma is 106%; in the test with MDA-MB-231 breast, 111%; in the test with RXF 393 renal it was 113%; in the test with SF-268 CNS, 104%; with SF-295 CNS, 99.8%; in the test on SF-539 CNS it was 95.1%. For the same molecule, in the test with UACC-257 melanoma, the growth is 93.1%.

For `COc1ccc(C(=O)C[C@]2(O)C(=O)Nc3c(Cl)ccc(Cl)c32)cc1`, the growth was 44.3% in the test with NCI-H23 lung; 58.8% with NCI-H226 lung; 47.5% with NCI-H322M lung; 40.4% in the test on HOP-62 NSCLC; 10.1% in the test on NCI-H460 lung; 62.1% in the test on HOP-92 NSCLC. Also, the growth with NCI-H522 lung was 13.4%; in the test on A549/ATCC NSCLC, 53.4%; in the test with 786-0 renal, 55.9%; in the test with COLO 205 colon, 7.6% (active); with DU-145 prostate it was 21.7%; in the test on K-562 leukemia, 13.6%. In addition, the growth in the test with MALME-3M melanoma is 51.1%; in the test with MDA-MB-231 breast, 49%; in the test on RXF 393 renal it was -3.05% (active); in the test with SF-268 CNS, 61.9%; with SF-295 CNS it was 4.67% (active); in the test with SF-539 CNS, -11.6% (active). In addition, the figures for the growth in the test with UACC-257 melanoma and in the test with M14 melanoma were 63.9% and 5.9% (active), respectively.

With `CCCCOc1ccc(/C=N/NC(N)=S)cc1`, the growth is 87.6% with NCI-H23 lung; 68.9% in the test on NCI-H226 lung; 94.9% with NCI-H322M lung; 116% in the test on HOP-62 NSCLC; 96.5% with NCI-H460 lung; 68.2% in the test on HOP-92 NSCLC. The growth is 8.46% (active) in the test with NCI-H522 lung; 91.4% in the test with A549/ATCC NSCLC; 68.3% in the test on 786-0 renal; 85% with COLO 205 colon; 95.6% in the test with DU-145 prostate; 65% in the test with K-562 leukemia. For the same molecule, the growth was 90.2% in the test with MALME-3M melanoma; 55.7% with MDA-MB-231 breast; 85.7% in the test with RXF 393 renal; 88.7% in the test with SF-268 CNS; 96.9% in the test with SF-295 CNS; 78.9% in the test with SF-539 CNS. The growth in the test with UACC-257 melanoma was 78.4%.

With `COc1cc2cc(Oc3ccc(NC(=O)Nc4cccc(C(F)(F)F)c4)cc3)c(C)nc2cc1OCCN1CCOCC1`, the growth with NCI-H23 lung was 15.4%; in the test on NCI-H226 lung it was 57%; in the test with NCI-H322M lung, 80.4%; with HOP-62 NSCLC, 50.8%; in the test on NCI-H460 lung, 16.4%; in the test on HOP-92 NSCLC, 33.9%. Moreover, the growth with NCI-H522 lung is 29.3%; in the test with A549/ATCC NSCLC it was 15.8%; in the test with 786-0 renal it was 67.3%; in the test on COLO 205 colon it was 35.5%; with DU-145 prostate it was 33.5%; in the test with K-562 leukemia, 11.6%. Further, the growth with MALME-3M melanoma was 55%; in the test with MDA-MB-231 breast, 57.9%; in the test with RXF 393 renal it was 62%; in the test on SF-268 CNS, 55.8%; in the test on SF-295 CNS, 26.7%; in the test on SF-539 CNS, 73.7%. The growth in the test with UACC-257 melanoma was 31%.

With `Cc1c(C(=O)N[C@@H](Cc2ccccc2)C(=O)C(=O)NCc2ccc(F)cc2)[nH]c2ccccc2c1=O`, the growth in the test on NCI-H23 lung is 101%; in the test with NCI-H226 lung it was 89%; in the test with NCI-H322M lung, 98.8%; with HOP-62 NSCLC it was 106%; with NCI-H460 lung, 56.9%; in the test with HOP-92 NSCLC, 94.4%. Also, the growth in the test with NCI-H522 lung is 91.4%; with A549/ATCC NSCLC it was 97.3%; in the test with 786-0 renal, 102%; with COLO 205 colon it was -42.1% (active); with DU-145 prostate, 105%; in the test on K-562 leukemia, 84.2%. Also, the growth was 102% with MALME-3M melanoma; 100% with MDA-MB-231 breast; 103% with RXF 393 renal; 97.4% with SF-268 CNS; 105% in the test on SF-295 CNS; 101% in the test on SF-539 CNS. In addition, the growth with UACC-257 melanoma is 101%.
